High-throughput results from PubChem.
An excerpt weighted towards active compounds, which were near 19% of everything screened.
TDP1 cell CPT = qHTS for Inhibitors of human tyrosyl-DNA phosphodiesterase 1 (TDP1): qHTS in cells in presence of CPT. AID 686979, 2013. 420,000 compounds, 12% hits. chicken DT40 Tdp1-/-;hTDP1 cells + 20 nM CPT, ATP luminescence, 48 h. Potency, µM (doses to about 46.2 µM), most hits filed as inhibitors; also: nearly all actives have a fitted effect of over 55% in size
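Chicken DT40 Tdp1-/- cells complemented with human TDP1, 400 cells/well, exposed to compounds plus 20 nM camptothecin for at least 48 h at 37 C; viability read as ATP content by CellTiter-Glo luminescence.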
IL-1B inflam inh = qHTS for Inhibitors of Inflammasome Signaling: IL-1-beta AlphaLISA Primary Screen; THP-1 LPS/ATP IL-1B secretion, AlphaLISA, 16 h; stronger effect = lower value; activity change, % at 57.5 µM; 360,000 compounds, 4.7% hits; in the data active = activity change below about -50%; inconclusive = mostly about -30% to -49%
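Secreted IL-1B measured by AlphaLISA bead assay after 16 h compound exposure of THP-1 cells; compounds (final up to 57.5 uM) added 1 h before LPS (250 ng/mL) and ATP (1.25 mM) stimulation; lower signal means less secretion.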
TDP1 cell noCPT = qHTS for Inhibitors of human tyrosyl-DNA phosphodiesterase 1 (TDP1): qHTS in cells in absence of CPT; DT40 Tdp1-/- hTDP1 cells, no CPT, ATP luminescence, 48 h; 420,000 compounds, 15% hits; Potency, µM (doses to about 46.2 µM), actives largely listed as inhibitors; AID 686978, 2013; also: nearly all actives have a fitted effect of over 55% in size
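Readout: luminescence from CellTiter-Glo after 30 min in the dark at RT. Cells: DT40 Tdp1-/- with stable hTDP1, 400/well. Exposure: compounds alone, ≥48 hr, 37 °C.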
HT1080NT lethal = qHTS for induction of synthetic lethality in tumor cells producing 2HG: qHTS for the HT-1080-NT fibrosarcoma cell line | Potency, µM (series often up to 46.1 µM), actives largely listed as cytotoxic | 360,000 compounds, 1.6% hits | HT-1080-NT fibrosarcoma viability, CellTiter-Glo ATP luminescence, 48 h;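 also: NT is the 2HG producing partner of a matched IDH1 knockdown line; nearly all actives have a fitted effect of over 55% in size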
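750 cells/well, RPMI + 5% FBS; 2 h settle, compound pin-transfer, 48 h at 37 degrees C. CellTiter-Glo 10 min RT, luminescence. Normalized to DMSO and media-only wells.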
HT1080 IDH1KD tx = qHTS for induction of synthetic lethality in tumor cells producing 2HG: qHTS for the HT-1080-IDH1KD cell line. 360,000 compounds, 2% hits. HT-1080 IDH1 knockdown viability, ATP luminescence, 48 h. Potency, µM (titrated, usually from 46.1 µM), usual class: cytotoxic
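Using the IDH1-knockdown HT-1080 line run in the same batch and compound series as the NT line, viability after 48 h at 37 °C was determined by CellTiter-Glo luminescence and expressed as % activity.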
ELG1 DNA repair = qHTS screen for small molecules that inhibit ELG1-dependent DNA repair in human embryonic kidney (HEK293T) cells expressing luciferase-tagged ELG1. HEK293T ELG1-luciferase reporter, luminescence, 16 h; DNA damage induced by 5-fluorouridine. Potency, µM (titrated, usually from 46.1 µM), hits mostly inhibitors. 330,000 compounds, 2.3% hits. AID 504467, 2011; also: nearly all actives have a fitted effect of over 55% in size
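Cells (2,000 per well) received 5-fluorouridine plus test compound or DMSO and were incubated 16 hr at 37 °C, 5% CO2. Luciferase activity was read by luminescence 30 min after ONE-Glo addition; signal suppression marked inhibition of damage-induced ELG1 function.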
Hits are given with their value; – = inactive; ? = inconclusive; · = no result shown; [ ] = dose if it differs, or a comment. Unless noted, calls follow the shape of the dose curve; as a rule, active = well fitted curve in the direction sought with a large enough effect; inconclusive = small, poorly fitted or top-dose-only effect, or another doubt; inactive = no such curve, though single readings can be large; an effect the other way counts as inactive or inconclusive.

SMILES | TDP1 cell CPT | IL-1B inflam inh | TDP1 cell noCPT | HT1080NT lethal | HT1080 IDH1KD tx | ELG1 DNA repair
COc1ccc(Cl)cc1N(CC(=O)NC1CC2CCC1C2)S(=O)(=O)c1ccccc1 (stereo unspecified) | 21µM | – | ? | – | ? | –
CC1CCc2cc(F)ccc2N1C(=O)c1cc2nc(-c3ccco3)cc(C(F)(F)F)n2n1 (stereo unspecified) | ? | – | ? | – | – | ?
COC(=O)[C@@]12C[C@@H](CC(=O)NCCc3ccccc3OC)C(=O)N(CCc3ccc(OC)c(OC)c3)C1=CCC(C)(C)C2 | 23.1µM | – | ? | ? | ? | ·
COc1ccccc1NS(=O)(=O)c1ccc(-c2cnc(C3CC3)o2)cc1 | 0.73µM | – | 0.92µM | ? | 0.73µM | ?
O=C(Nc1ncc(Cc2cccc(Cl)c2)s1)c1cccs1 | ? | – | ? | ? | ? | ?
CCN1CCN(c2ncnc3scc(-c4ccc(C)c(C)c4)c23)CC1 | ? | ? | 18.4µM | ? | – | ?
Oc1c(Cl)cc(Cl)cc1Sc1cc(Cl)cc(Cl)c1O | ? | · | 23µM | · | · | –
CS(=O)(=O)Nc1c(O)ccc2c1CCCC2C1=NCCN1 (stereo unspecified) | – | · | – | · | · | ·
O=C(NCC1CC1)[C@]1(C(F)(F)F)C[C@H](CCC2CCCCC2)CCCO1 | ? | – | 23µM | – | – | ·
Cc1ccc(C(C)C)c(OCCNC(=S)Nc2cccc3ccccc23)c1 | 14µM | – | 13µM | 5.6µM | 7.9µM | –
COc1cc(CN(C(=O)c2ccccc2[N+](=O)[O-])c2ccccn2)cc(OC)c1OC | ? | · | 14.6µM | · | · | ·
CCC(=O)NN1CCc2cc3ccc(C)cc3nc21 | – | – | – | – | – | –
Cc1ccc(C(=O)NCCN2C3=NC[C@H](C)N3C[C@H]2Cc2ccc(O)cc2)cc1Br | 20.6µM | – | 20.6µM | – | – | –
CCOc1ccc(C2=C/C(=C/c3cccnc3)C(=O)O2)cc1 | ? | – | ? | – | – | –
O=Cc1ccc(O)cc1O | – | – | – | – | – | –
CCn1cc(C(=O)N2CCN(c3ccccc3)CC2)c(=O)c2cc(S(=O)(=O)N(C)C3CCCCC3)ccc21 | – | · | – | · | · | ·
COCc1c(C(=O)N2CCN(C)CC2)cnn1-c1ncc2c(n1)-c1ccccc1CCC2 | –[9.04 µM] | · | – | · | · | ·
CCOC(=O)C1=CC[C@@H](c2cccc(C)c2)N(S(=O)(=O)c2ccc(C)cc2)[C@H]1C(=O)OCC | 15µM | – | 16µM | – | – | –
COc1ccccc1NS(=O)(=O)c1cc(NC(=O)c2cccs2)ccc1N1CCCC1 | 5.8µM | – | 9.2µM | – | – | –
COc1ccc2c(C)c(CCC(=O)NCCc3ccc(OC)c(OC)c3)c(=O)oc2c1 | 13µM | · | ? | · | · | ·
c1coc(CNc2ncnc3c2nc2n3CCCC2)c1 | – | · | – | · | · | ·
O=C(N/C(=C/c1cccc(Br)c1)C(=O)N1CCOCC1)c1ccco1 | – | – | – | – | – | ·
COc1ccc(NC(=O)[C@H](C)NC(=O)C2CCN(S(=O)(=O)c3ccc(C)cc3)CC2)cc1 | – | – | – | – | – | –
O=C1CC(c2cccc(Cl)c2)c2cc3c(cc2N1)CCC3 (stereo unspecified) | 4.6µM | – | 2.9µM | 7.1µM | ? | –
COC(=O)Cc1ccccc1NS(=O)(=O)c1ccc(C)cc1 | – | – | – | – | – | ·
SMILES | TDP1 cell CPT | IL-1B inflam inh | TDP1 cell noCPT | HT1080NT lethal | HT1080 IDH1KD tx | ELG1 DNA repair
Cc1nc(N2CCN(c3ccccn3)CC2)c2c(C)c(C(=O)N3CCN(c4ccc(F)cc4)CC3)sc2n1 | ? | -62 | ? | – | – | 23µM
CCN1C(=O)[C@@H]2[C@@H](c3ccc(SC4CCCCC4)c(OC)c3)N3CCC[C@@]3(C(=O)OC)[C@@H]2C1=O | 23µM | – | ? | – | – | –
CCC(C(=O)NCCC(C)C)n1ccc2cc(S(=O)(=O)N3CCCCC3)ccc21 (stereo unspecified) | 13µM | – | 8.2µM | ? | ? | –
COc1ccc(Nc2ncnc3ccc(Br)cc23)cc1OC | 18.4µM | – | ? | – | – | ?
CC1(C)CC(=O)C=C(c2cccc(OC(=O)c3ccc(Br)cc3)c2)C1=O | – | – | – | – | – | ·
O=c1cc(/C=C/c2ccccc2)oc2ccccc12 | 16µM | – | ? | ? | ? | ?
O=C(CSc1ccccc1)Nc1nnc(COc2ccc(Cl)cc2)s1 | 8.2µM | – | 26µM | – | – | –
COc1ccc(-c2noc(CCC(=O)N3CCN(c4cccc(Cl)c4)CC3)n2)cc1 | ? | – | 23µM | – | – | ?
COc1cccc(C2=NOC(C(=O)NCc3ccco3)C2)c1 (stereo unspecified) | 9.2µM | – | 13µM | ? | ? | –
COc1cc(/C=C/C(O)=C/C(=O)/C=C/c2ccc(O)cc2)ccc1O | 18µM | -97 | ? | ? | ? | ?
CCOC(=O)C1=C(O)/C(=C\c2ccc(OC)c(OC)c2)N=C1C | – | – | – | – | – | –
COc1ccc(-c2nc3cc(C(C)C)ccc3o2)cc1NC(=O)COc1ccc(C)cc1C | 6.5µM | · | ? | · | · | ·
COc1ccc(-n2c(=O)c(-c3ccccc3)nc3cnc(N4CCOCC4)nc32)cc1 | – | · | – | · | · | ·
O=C(NCc1ccccc1Cl)c1cc2ccccc2o1 | – | · | – | · | · | ·
CCOC(=O)c1cnc(SCc2nc(N)nc(Nc3ccc(C)cc3)n2)nc1N | 20.6µM | -52.0 | ? | ? | ? | ?
Cc1c(Cl)cccc1NC(=O)CSc1nc(=O)n(Cc2ccncc2)c2c1CCC2 | – | · | – | · | · | ·
O=C(N1CCOCC1)N1CCc2ccccc21 | – | – | – | – | – | –
COc1ccccc1N1CCN(C(=O)c2ccc(CN3CCOCC3)cc2)CC1 | ? | – | ? | – | – | –
Cc1ccsc1C(=O)OCC(=O)NCc1cccs1 | – | – | – | – | – | ·
COCCNc1nc(NCCN2CCNC2=O)c2sccc2n1 | – | -71.1 | – | – | – | ·
O=C(OCc1cc([N+](=O)[O-])cc2c1OCOC2)c1ccc2ccccc2n1 | – | – | – | – | – | –
CC(=O)Nc1ccc(-c2cc(C(=O)O)c3c(-c4ccccc4)[nH]nc3n2)cc1 | – | · | – | · | · | ·
